# Data as given in PubChem BioAssay.
# Assay: blood-stage malaria parasite viability loss – strain 3D7, DAPI fluorescence, 100 nL, primary screen (AID 1184);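 note: parasites grown inside human red blood cells in medium with human serum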
# Conditions: P. falciparum 3D7 growth, 3 d, higher = more signal
row,Structure (SMILES),z-score
1,CC(C)=NOCc1cccc(-c2cc(-c3ccccc3)no2)c1,2.06
2,O=C1[C@H]2[C@H]3[C@H](O)[C@H](O)CC(=NOC[C@@H](O)COCc4ccco4)[C@H]3CC[C@H]2C(=O)N1Cc1ccc2c(c1)OCO2,0.436
3,O=C1C[C@@H](O)[C@@H](O)[C@@H]2[C@@H]3C(=O)N(C4CCCCC4)C(=O)[C@@H]3CC[C@H]12,0.266
4,C[C@@H]1CCC2C(=O)N(Cc3ccccc3)C[C@@H](O)CN2[C@H]1c1ccc(Br)cc1 (some centres not stated),0.787
5,CCOC(=O)CCN1C(=O)[C@H]2[C@H]3[C@H](O)[C@H](O)CC(=NOCc4ccccc4)[C@@H]3CC[C@H]2C1=O,0.226
6,O=C1[C@H]2[C@H]3[C@H](O)[C@H](O)CC(=NOC[C@@H](O)COCc4ccco4)[C@H]3CC[C@H]2C(=O)N1C1CCCCC1,-1.24
7,COc1ccc(OC[C@H]2Cc3c(-c4ccccc4)nc4c(c3CO2)CN(CCOc2ccccc2)CC4)cc1,-1.34
8,CCOC(=O)[C@H](Cc1ccccc1)NC(=O)CCC1CC(OC(=O)NCCc2ccc(F)cc2)CC2(CCCC(COC(=O)NCC(c3ccccc3)c3ccccc3)O2)O1 (some centres not stated),-1.39
9,C#CCCCON=C1C[C@@H](O)[C@@H](O)[C@@H]2[C@@H]3C(=O)N(CCC(=O)OCC)C(=O)[C@@H]3CC[C@@H]12,0.165
10,CCCC[C@@H](O)C1=C(C)C[C@H]2C(=O)N(Cc3ccccc3)C(=O)[C@H]2[C@H]1CO,-0.224
11,COC(=O)C1=CCC(c2cccc(Cl)c2)O1 (configuration not stated),-0.539
12,C=CC[C@@H]1C=C[C@H](ON=C(C)CCN2CCc3nc(CC)c(CC)cc3C2)[C@@H](CO)O1,-0.163
